High-throughput results deposited in PubChem BioAssay by National Center for Advancing Translational Sciences (NCATS).
A selection: hits, their analogues and other compounds. The true share with any hit is near 21%.
NS1 function inh – inhibitors of influenza NS1 protein function; Potency, µM (titrated, usually from 46.1 µM), for the others: at the top dose activity, positive = more growth; hit rate 0.4% among 270,000; AID 2326; calls by dose curve; also: potency is read from the fitted curve at half-maximal effect; actives are rising curves; nearly all actives have a fitted effect of over 50% in size
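S. cerevisiae expressing influenza A NS1, grown in glucose, washed, then diluted 1:100 into pH 6.0 -URA galactose medium with 23 nl compound. Growth recovery read as OD600; NS1-free strain serves as control.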
Pf growth 96h – P. falciparum growth inhibition at 96 hour, primary screen for plastid delayed-death inhibitors; Potency, µM (series often up to 28.7 µM), for inactives: at the top dose activity change, negative = inhibition, most hits filed as inhibitors; AID 504834; hit rate 6.9% among 320,000; P. falciparum luciferase reporter growth, 96 h; also: potency is read from the fitted curve at half-maximal effect; % is scaled to controls: 0 for no effect and ±100 for the full control effect
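Two-generation exposure (96 h) targets delayed-death phenotype. Reporter parasites carrying integrated firefly luciferase, in red cells at 2% hematocrit and 0.05% parasitemia final, kept at 37 C, 5% CO2; luminescence loss indicates inhibition.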
Sm TGR inh – S. mansoni TGR enzyme inhibition; hit rate 3% among 360,000; AID 485364; Potency, µM (series often up to 114 µM), for inactives: at the highest dose activity change, negative = inhibition, most hits filed as inhibitors; purified TGR, DTNB reduction, TNB absorbance 405 nm; Q962Y6; also: potency is read from the fitted curve at half-maximal effect; % is scaled to controls: 0 for no effect and ±100 for the full control effect; nearly all actives have a fitted effect of over 60% in size
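Kinetic colorimetric format: TGR-catalysed, NADPH-driven DTNB reduction monitored via TNB absorbance. Enzyme dispensed at 20 nM; compound exposure 15 min at room temperature before reaction start.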
CHX counter – counter-screen hit for Shiga toxin inhibitors, cycloheximide | cell reporter, cycloheximide protein synthesis inhibition counterscreen | max response, % | hit rate 12% among 300,000; in the data active = max response mostly above about 13%, no sharp cut-off; inactive = mostly below about 14%; also: read at 38.3 µM for the half of the compounds with a filed dose; 0% is about no effect
Pf growth 48h – P. falciparum growth inhibition at 48 hours (one generation) | AID 504832 | hit rate 5.9% among 310,000 | Potency, µM (titrated, usually from 28.7 µM), inactives show top-dose activity change, negative = inhibition, actives largely listed as inhibitors | P. falciparum luciferase growth in erythrocytes, 48 h; also: potency is read from the fitted curve at half-maximal effect; % is scaled to controls: 0 for no effect and ±100 for the full control effect
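First compound was added to culture medium, then infected red cells at 0.1% parasitemia and 2% hematocrit (final). After incubation at 37 C under 5% CO2, luciferase detection reagent was dispensed and light output recorded.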
Shiga inhibitor – Shiga toxin inhibition | AID 2315 | hit rate 9.2% among 290,000 | Vero cells, Shiga toxin protein synthesis inhibition reporter | inhibition, % at 38.7 µM; in the data active = inhibition mostly above about 28%, no sharp cut-off; inactive = mostly below about 43%; also: 0% is about no effect
Numbers without * were called inactive; ? = inconclusive; nt = no result shown; [ ] = dose if it differs, or a comment. Unless noted, calls follow the shape of the dose curve; as a rule, active = well fitted curve in the direction sought with a large enough effect; inconclusive = small, poorly fitted or top-dose-only effect, or another doubt; inactive = no such curve, though single readings can be large; an effect the other way counts as inactive or inconclusive.

SMILES	NS1 function inh	Pf growth 96h	Sm TGR inh	CHX counter	Pf growth 48h	Shiga inhibitor
COc1cccc(Oc2ccc(N/C=C/C(=O)C(C)(C)C)cc2)c1	?	-24%	2%	45*	-9%	28*
CCN(CC)C(=O)c1ccc(NC(=O)c2cccc(F)c2)cc1	-12%	95%	4%	35*	nt	72
O=C(C1=C[C@H](C2CC2)C[C@H](OCCCCO)O1)N1CCN(Cc2ccccc2)CC1	4%	?	25µM*	-3	-5%	-10
CN(C(=O)CSc1nnc(-c2cccnc2)n1-c1ccccc1F)C1CCS(=O)(=O)C1 (stereo unspecified)	2%	21%	3%	-2	?	-5
Cc1cc(N2CCCCC2)nc2ccc(NC(=O)CCC(=O)N3CCN(c4ccccc4)CC3)cc12	nt	nt	1%	nt	nt	nt
NS(=O)(=O)c1ccc(CCNC(=O)c2cc(-c3cc(Cl)ccc3O)n[nH]2)cc1	-2%	-40%	9%	-3	?	-7
CCOc1ccc(Sc2cc(C(=O)NCc3ccccc3Cl)c3ccccc3n2)cc1	nt	nt	0%	nt	nt	nt
CCCOC(=O)Nc1ccc(C(N)=O)cc1	-12%	-3%	2%	24*	59%	19
COc1ccc(-n2c(=O)c3c4c(sc3n(CC(=O)N3CCCCC3C)c2=O)CCC4)c(OC)c1 (stereo unspecified)	nt	nt	5%	nt	nt	nt
Cc1ccc2sc(N(CCCN(C)C)C(=O)c3ccc(S(=O)(=O)N(C)Cc4ccccc4)cc3)nc2c1C	nt	12µM*	-3%	nt	10µM*	nt
Cc1cc(=O)[nH]c(N/N=C/C2=C(N3CCOCC3)C(=C\c3ccc(Cl)cc3)/CC2)n1	9%	?	25µM*	7	?	6
CCNC(=O)COc1ccc(-c2ccccc2)cc1	7%	nt	-2%	47*	109%	60*
O=C(OCc1nc2ccccc2s1)c1cccs1	-10%	4%	0%	52*	108%	92*
CC(=O)Nc1ccc(S(=O)(=O)C(C#N)c2nc3ccccc3nc2NCCCO)cc1 (stereo unspecified)	2%	?	2%	1	-7%	-1
CCOc1cc(CNCCc2ccccc2F)ccc1OC	4%	?	-3%	-2	-25%	-4
O=C(CCOc1ccccc1)N(Cc1cccnc1)c1nc2c(F)cccc2s1	nt	nt	2.2µM*	nt	nt	nt
CCOc1ccccc1-n1c(SCC(N)=O)nnc1-c1cccnc1	1%	12µM*	12%	1	-6%	-4
O=C(Nc1cccc(Cl)c1)Nc1nnc(-c2ccncc2)s1	-24%	5.2µM*	0%	-1	12µM*	28
COC(=O)c1c(C)sc(-c2c(-c3ccc4c(c3)OCCO4)[nH]c3[nH]c(=O)[nH]c(=O)c23)c1O	nt	nt	-10%	nt	nt	nt
Cc1c(C(=O)N2CCN(c3ccccn3)CC2)oc2c(F)cccc12	-44%	2.3µM*	-28%	20	10µM*	-6
CCOC(=O)c1ccc2[nH]c3c(c2c1)CCCC3	-32%	?	-3%	51*	30%	87*
Cc1ccc(NC(=O)c2ccc(NCCN)c([N+](=O)[O-])c2)cc1Cl	18%	7%	-11%	4	4.1µM*	22
O=C(COC(=O)C1CC1)NC(=O)NCc1ccccc1	2%	12%	3%	10	11%	-10
Cc1cc(C)n2c(SCC(=O)Nc3ccccc3)nnc2n1	5%	-29%	2%	-3	nt	-16
COc1ccc(C2CC(c3ccccc3)=NN2C(=S)Nc2ccccc2)cc1 (stereo unspecified)	nt	?	0%	10	?	-9
O=C1CCc2cc(S(=O)(=O)NCCCC(=O)N3CCN(Cc4ccc5c(c4)OCO5)CC3)ccc2N1	nt	13µM*	-6%	-2	-46%	19
O=[N+]([O-])c1ccc(-c2csc3[n+]2CCS3)cc1	-2%	9.3µM*	-6%	-3	nt	-15
CCn1cc(/C=N\NC(=O)Cc2ccc([N+](=O)[O-])cc2)c(C)n1	-19%	0%	-9%	2	22%	-1
